Inconclusive results are not listed. Active and inactive are the calls of the source. Unless noted, calls come from the whole dose curve; as a rule, active = well fitted curve in the direction sought with a large enough effect; inconclusive = small, poorly fitted or top-dose-only effect, or another doubt; inactive = no such curve, though single readings can be large; an effect the other way counts as inactive or inconclusive.
Columns and labels:
[1] = qHTS for Inhibitors of the Functional Ribonucleoprotein Complex (vRNP) of Lassa (LASV) Arenavirus: LASV Primary Screen - GLuc reporter signal (AID 1347082; calls by dose curve; tested in HEK293 reporter line; note: nearly all actives have a fitted effect of over 60% in size); settings: LASV minigenome vRNP, Gaussia luciferase reporter; series mostly up to 57.5 µM
[2] = qHTS for Inhibitors of the Functional Ribonucleoprotein Complex (vRNP) of Lassa (LASV) Arenavirus: Viability assay - alamar blue signal for LASV Primary Screen (AID 1347083; calls by dose curve; tested in HEK293 reporter line; note: nearly all actives have a fitted effect of over 80% in size); settings: cell viability, alamar blue fluorescence (LASV minigenome counter-screen); series mostly up to 57.5 µM
[3] = molecular target: Nucleoprotein (Lymphocytic choriomeningitis virus (strain Armstrong)) (UniProt P09992); assay: qHTS for Inhibitors of the Functional Ribonucleoprotein Complex (vRNP) of Lymphocytic Choriomeningitis Arenaviruses (LCMV): LCMV Primary Screen - GLuc reporter signal (AID 1347086; calls by dose curve; note: nearly all actives have a fitted effect of over 70% in size); settings: LCMV minigenome vRNP cell assay, Gaussia luciferase reporter; series mostly up to 57.5 µM
Nucleoprotein (Lymphocytic choriomeningitis virus (strain Armstrong)), sequence (P09992 whole entry, looked up): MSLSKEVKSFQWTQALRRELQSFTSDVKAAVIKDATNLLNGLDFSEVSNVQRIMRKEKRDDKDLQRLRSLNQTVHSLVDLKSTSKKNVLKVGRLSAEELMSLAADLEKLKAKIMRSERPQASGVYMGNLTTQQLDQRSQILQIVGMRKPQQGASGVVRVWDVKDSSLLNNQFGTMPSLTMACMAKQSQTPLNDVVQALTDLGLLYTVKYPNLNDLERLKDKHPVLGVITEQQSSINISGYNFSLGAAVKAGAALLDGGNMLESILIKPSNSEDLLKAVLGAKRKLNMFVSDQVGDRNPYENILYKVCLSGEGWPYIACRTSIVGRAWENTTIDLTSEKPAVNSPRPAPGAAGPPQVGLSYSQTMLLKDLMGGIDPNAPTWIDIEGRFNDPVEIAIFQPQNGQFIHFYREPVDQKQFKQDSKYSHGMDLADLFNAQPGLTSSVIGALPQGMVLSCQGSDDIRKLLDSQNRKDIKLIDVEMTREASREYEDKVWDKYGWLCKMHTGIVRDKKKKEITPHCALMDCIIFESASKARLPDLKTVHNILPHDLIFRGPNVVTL

[4] = qHTS for Inhibitors of the Functional Ribonucleoprotein Complex (vRNP) of Lymphocytic Choriomeningitis Arenaviruses (LCMV): Viability assay - alamar blue signal for LCMV Primary Screen (AID 1347085; calls by dose curve; tested in HEK293 reporter line; note: nearly all actives have a fitted effect of over 80% in size); settings: alamar blue viability counter-screen, LCMV vRNP screen cells; series mostly up to 57.5 µM
[5] = qHTS of pediatric cancer cell lines to identify multiple opportunities for drug repurposing: Primary screen for TC32 cells (AID 1347089); settings: TC32 Ewing sarcoma viability, CellTiter-Glo luminescence, 48 h; series mostly up to 45.8 µM; note: nearly all actives have a fitted effect of over 60% in size
Outline: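 qHTS, TC32, 48 h drug treatment, CellTiter-Glo luminescence as a proxy for metabolically active cells; primary top concentration 46 µM (MIPE 11-pt, NPC 8-pt); confirmatory 11-pt.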

[6] = qHTS of pediatric cancer cell lines to identify multiple opportunities for drug repurposing: Primary screen for DAOY cells (AID 1347090); settings: DAOY medulloblastoma viability, CellTiter-Glo luminescence, 48 h; series mostly up to 46 µM; note: nearly all actives have a fitted effect of over 55% in size
Outline: (§1)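 Eight- or eleven-point concentration series, 48 h treatment at 37 degrees C in growth media; readout CellTiter-Glo luminescence. Potency and efficacy were taken from the concentration-response curves.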

[7] = qHTS of pediatric cancer cell lines to identify multiple opportunities for drug repurposing: Primary screen for SJ-GBM2 cells (AID 1347091); settings: SJ-GBM2 viability, CellTiter-Glo luminescence, 48 h; series mostly up to 46 µM
Outline: as §1

[8] = qHTS of pediatric cancer cell lines to identify multiple opportunities for drug repurposing: Primary screen for A673 cells (AID 1347092); settings: A673 Ewing sarcoma viability, CellTiter-Glo ATP luminescence, 48 h; series mostly up to 46 µM; note: nearly all actives have a fitted effect of over 45% in size
Outline: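 Luminescence from CellTiter-Glo, taken after 15 min at room temperature, served as the proxy for metabolically active cells following 48 h treatment. Both potency and efficacy were taken from curves fitted to the titration data.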

[9] = qHTS of pediatric cancer cell lines to identify multiple opportunities for drug repurposing: Primary screen for SK-N-MC cells (AID 1347093); settings: SK-N-MC viability, CellTiter-Glo luminescence, 48 h; series mostly up to 46 µM
Outline: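 Metabolically active cells were quantified by ATP-dependent luminescence (CellTiter-Glo, 15 min at room temperature) following 48 h treatment. Cells had been plated at 500-1,000 per well and settled for 5 h beforehand.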

[10] = qHTS of pediatric cancer cell lines to identify multiple opportunities for drug repurposing: Primary screen for BT-37 cells (AID 1347094); settings: BT-37 viability, CellTiter-Glo luminescence, 48 h; series mostly up to 57.3 µM
Outline: (§2)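 Following a 5-hour attachment period, cells at 500-1,000/well received compounds and were cultured for 48 hours. CellTiter-Glo was added and luminescence read to estimate viable, metabolically active cells.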

[11] = qHTS of pediatric cancer cell lines to identify multiple opportunities for drug repurposing: Primary screen for NB-EBc1 cells (AID 1347095); settings: NB-EBc1 neuroblastoma viability, CellTiter-Glo luminescence, 48 h; series mostly up to 46 µM
Outline: as §2

[12] = qHTS of pediatric cancer cell lines to identify multiple opportunities for drug repurposing: Primary screen for U-2 OS cells (AID 1347096); settings: U-2 OS viability, CellTiter-Glo luminescence, 48 h; series mostly up to 46 µM; note: nearly all actives have a fitted effect of over 50% in size
Outline: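 Cells (500-1,000/well) in growth media were settled 5 h at 37 degrees C, then given compounds for 48 h. Viability was read as CellTiter-Glo luminescence. Primary runs used MIPE at 11 points (0.78 nM-46 µM) and NPC at 8 points (0.59 nM-46 µM); follow-ups used 11 points.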

Measured: Potency

CCOC(=O)OC(C)OC1=C(C(=O)Nc2ccccn2)N(C)S(=O)(=O)c2ccccc21 (stereo not given)
inactive: [1] | [2] | [3]

NC(=O)OCCCc1ccccc1
inactive: [1] | [2] | [4] | [3] | [5] | [6] | [7] | [8] | [9] | [10] | [11]

CCc1cc(OC)c(C[C@H](C)N)cc1OC
inactive: [1] | [2] | [4] | [3] | [5] | [6] | [7] | [10] | [11] | [12]

Oc1c(Br)cc(Br)cc1Br
inactive: [1] | [2] | [4] | [3] | [5] | [6] | [7] | [8] | [9] | [10] | [11]

CCN1CCCC1CNC(=O)C(O)(c1ccccc1)c1ccccc1 (stereo not given)
inactive: [1] | [2] | [4] | [3] | [5] | [6] | [7] | [8] | [9] | [10] | [11] | [12]

CCOC(=O)C1(c2ccccc2)CCN(CCc2ccc(N)cc2)CC1
inactive: [1] | [2] | [4] | [3] | [5] | [6] | [7] | [8] | [9] | [10] | [11] | [12]

CN1CCC(N(Cc2ccccc2)c2ccccc2)CC1
inactive: [1] | [2] | [4] | [3] | [5] | [6] | [7] | [8] | [10] | [11] | [12]

CN(C)CCCOc1nn(Cc2ccccc2)c2ccccc12
inactive: [1] | [2] | [3]

CCOC(=O)c1ncn2c1CN(C)C(=O)c1c(I)cccc1-2
inactive: [1] | [2] | [4] | [3] | [5] | [6] | [7] | [8] | [9] | [10] | [11] | [12]

From PubChem BioAssay (NCATS)
